In PubChem BioAssay AID504582 (Broad Institute, 2011):
Screen size: about 340,000 compounds; about 2,300 (0.68%) were called active. No stated cut-off is given here; in the data, active means growth rescue above about 28% (passing the limit was not always enough); inconclusive means no clear call, values can overlap the other calls. The list comes from a sample in which actives are over-represented; it also holds similar structures and randomly drawn compounds.

Experiment: rescue of yeast from PfHsp40 toxicity, primary screen, S. cerevisiae, ATP luminescence (AID 504582);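 further: yeast W303a lacking pdr1 and pdr3 grown in galactose medium; growth measured after three days at 30 °C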
Details: S. cerevisiae expressing PfHsp40, growth rescue, at 12.5 µM, active compounds read high

Row | SMILES | growth rescue
1 | CCOC(=O)C(C)Oc1cccc2c(=O)n(CC(=O)N3CCc4ccccc43)ccc12 (stereo not given) | 92.2% (active)
2 | COc1ccc(-c2nc3ccccc3c(=O)n2CCc2ccc(O)cc2)cc1 | 31.2% (active)
3 | Cn1nccc1NC(=O)Nc1ccc(OC(F)(F)F)cc1 | -0.0415% (inactive)
4 | Brc1ccc(-c2n(-c3ccccn3)c3ccccc3[n+]2-c2ccccn2)cc1 | 0.665% (inactive)
5 | COC(=O)c1cc2occc2n1Cc1nc(-c2ccccc2C)oc1C | 1.43% (inactive)
6 | Cc1nn(C)cc1C(=O)Nc1ccccc1Br | 0.045% (inactive)
7 | COc1ccc(NC(=O)COC(=O)c2ccncc2)c(OC)c1 | -0.471% (inactive)
8 | COc1ccc(NCc2nnc(SCc3ccccc3)n2-c2ccc(OC)cc2)cc1 | -1.36% (inactive)
9 | COc1ccc(C(=O)CN2C(=O)NC(C)(c3ccc(C)cc3)C2=O)cc1OC (stereo not given) | 0.439% (inactive)
10 | COCCCNC(=S)N1CCCC(c2nc3cc(C)c(C)cc3[nH]2)C1 (stereo not given) | -0.694% (inactive)
11 | NS(=O)(=O)c1ccc(CCNC(=O)c2ccc(Cl)c(S(=O)(=O)N3CCCCCC3)c2)cc1 | 0.571% (inactive)
12 | CCN(C(=O)C1CCCN(c2nc(-c3ccc(OC)cc3)no2)C1)c1ccc(OC)cc1 (stereo not given) | 61.7% (active)
13 | O=C(CNC(=O)c1ccc(-c2ccccc2)cc1)OCc1ccc(Cl)cc1 | -0.241% (inactive)
14 | CCN(CC)CCCNC(=O)CCn1nc(-c2ccc(Cl)cc2)ccc1=O | -0.666% (inactive)
15 | COc1ccc2c(c1)c1ncn(Cc3ccccn3)c(=O)c1n2C | -0.652% (inactive)
16 | O=C(CCc1ccccc1)NNC(=O)COc1ccc(Cl)cc1 | -0.417% (inactive)
17 | O=C(NCCC1=CCCCC1)c1ccc(-n2cncn2)cc1 | 0.575% (inactive)
18 | COc1ccc(N2CCN(C(=O)CNC(=O)c3ccc(C(C)(C)C)cc3)CC2)cc1 | -0.643% (inactive)
19 | CC1(C)CC(=O)c2c(n(S(=O)(=O)c3ccccc3)c3ccc(NS(=O)(=O)c4ccccc4)cc23)C1 | -0.451% (inactive)
20 | O=C(NC1=CC(=O)c2ccccc2C1=O)c1ccccc1 | 300% (active)
21 | Cc1ccc2c(c1)N(C(=O)CCC(=O)NCc1cccnc1)CCO2 | -1.04% (inactive)
22 | CCC(O)CNc1nc(-n2nc(C)cc2C)nc2sc3c(c12)CC(C)(C)OC3 (stereo not given) | 0.423% (inactive)
23 | COc1cc(OC)nc(N/N=C(\c2ccccc2)c2ccncc2)n1 | 0.409% (inactive)
24 | CC(C)(C)c1ccc(Oc2ccc(N)cc2)cc1 | 346% (active)
25 | CSc1ncccc1C(=O)NCc1ccccc1Cl | 1.68% (inactive)
